Source: PubChem BioAssay (NCI)
This is part of a sample that, as a whole, favours compounds with a hit. Of some 79,000 tested, about 15% had one in any assay. Unmarked numbers belong to inactive results. Calls of active or inactive are those of the source. Cut-off read from the data, not from the text of the source: active = growth inhibition above about 70%; inactive = the rest.

Experiment: NCI Yeast Anticancer Drug Screen. Data for the mlh1 rad18 strain (AID 175)
Details: S. cerevisiae mlh1 rad18 strain growth inhibition; at 50.0 µM (retest, dose inferred, filed as 5.0); stronger effect = higher value
In short: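 In this whole-cell yeast screen, a strain with altered DNA damage repair is challenged with compound, and its growth is measured against matched vehicle-treated controls.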
In the case of `Cc1cc(O)c(C(=O)/C=C/c2cccnc2)c(=O)[nH]1`, the growth inhibition is reported as 91% (active). With `Oc1ccccc1C(=NNc1ccccc1)c1ccccc1O` the growth inhibition was 98% (active). Compound `Cn1c(=S)c2[nH]c(SCCN3CCCCC3)nc2n(C)c1=O` has a growth inhibition of 55%. With `Cc1cc(=O)n(-c2cc3cccccc-3n2)[nH]1` the growth inhibition was 98% (active). For `CC(=O)OCC1OC(n2c(O)c(N=NC(N)=S)c3ccc([N+](=O)[O-])cc32)C(OC(C)=O)C1OC(C)=O` (stereo unspecified), the growth inhibition was 68%. With `COC(=O)NNc1c([N+](=O)[O-])cnn(-c2ccccc2)c1=O` the growth inhibition was -12%. With `CC(=O)N(C1=C(Cl)C(=O)c2ccccc2C1=O)c1ccc(F)cc1` the growth inhibition was 99% (active). With `COC(=O)CC1c2cc(OC)c3cccc(OC)c3c2CCC1(C)C(=O)OC` (stereo unspecified) the growth inhibition was 91% (active). With `CC[n+]1c(/C=C/c2ccc(N(C)C)cc2)ccc2ccccc21` the growth inhibition was 99% (active). For `COc1ccc(SC2=C(N(C)C)C(=O)c3ccccc3C2=O)cc1`, the growth inhibition was 88% (active). For `C1=C(c2ccccc2)C(=Nc2ccccc2)SC1=Nc1ccccc1`, the growth inhibition was 99% (active). For `Cc1c(O)c(Br)c(Br)c(Br)c1Br`, the growth inhibition was 95% (active). For `CC1(C)OC(C(COC(=O)c2ccc([N+](=O)[O-])cc2)OS(=O)(=O)c2ccc([N+](=O)[O-])cc2)C(C(SCc2ccccc2)SCc2ccccc2)O1` (stereo unspecified), the growth inhibition was 98% (active). In the case of `Cc1cccc(Cc2ccc(Cl)cc2)c1O`, the growth inhibition is reported as 99% (active). With `C=C(CN(C)C)C(=O)c1ccccc1[N+](=O)[O-]` the growth inhibition was 92% (active). With `CCCCN(CCCC)CC(O)c1cc(-c2ccc(Cl)cc2)nc2c(C)cccc12` (stereo unspecified) the growth inhibition was 95% (active).
